# RBX1-CUL1 inh – inhibitors of human ROC1-CUL1 ubiquitin ligase activity | 0.6% of 140,000 active | inhibition, % at 10 µM | E3 ubiquitin-protein ligase RBX1 (Homo sapiens) + Cullin-1 (Homo sapiens), P62877+Q13616 | in vitro K48 di-Ub FRET, acceptor:donor ratio, 45 min; in the data active means inhibition above about 25%
# Target sequence (P62877 whole entry, looked up): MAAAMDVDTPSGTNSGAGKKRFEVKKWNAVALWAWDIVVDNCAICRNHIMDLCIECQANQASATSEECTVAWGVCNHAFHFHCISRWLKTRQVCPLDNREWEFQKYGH
# Target sequence (Q13616 whole entry, looked up): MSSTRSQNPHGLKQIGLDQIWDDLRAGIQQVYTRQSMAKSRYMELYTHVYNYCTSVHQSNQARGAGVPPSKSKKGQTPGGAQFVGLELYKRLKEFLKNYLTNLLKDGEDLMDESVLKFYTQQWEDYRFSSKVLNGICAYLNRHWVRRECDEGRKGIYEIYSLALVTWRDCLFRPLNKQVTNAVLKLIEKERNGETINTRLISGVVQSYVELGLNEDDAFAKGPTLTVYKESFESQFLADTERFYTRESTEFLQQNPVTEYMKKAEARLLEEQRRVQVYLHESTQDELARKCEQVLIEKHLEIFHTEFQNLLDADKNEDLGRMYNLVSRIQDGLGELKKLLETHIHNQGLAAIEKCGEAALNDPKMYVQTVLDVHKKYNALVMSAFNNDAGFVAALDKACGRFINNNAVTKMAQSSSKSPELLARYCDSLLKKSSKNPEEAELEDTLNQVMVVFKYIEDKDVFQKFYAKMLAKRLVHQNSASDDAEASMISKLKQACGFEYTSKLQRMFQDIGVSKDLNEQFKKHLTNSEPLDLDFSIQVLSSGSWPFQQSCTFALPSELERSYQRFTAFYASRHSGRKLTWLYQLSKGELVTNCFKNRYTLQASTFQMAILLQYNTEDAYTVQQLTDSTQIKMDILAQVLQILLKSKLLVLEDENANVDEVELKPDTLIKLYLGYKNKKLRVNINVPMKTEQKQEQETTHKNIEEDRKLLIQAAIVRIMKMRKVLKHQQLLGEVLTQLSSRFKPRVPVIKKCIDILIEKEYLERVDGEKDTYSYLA
# * hit, by the source's call. The entries come from a sample that favours hits as a whole.
SMILES,RBX1-CUL1 inh
CSc1nsc(SC)c1C(=O)N1CCCCC1,11.4
CC(C)(C)C1=C(Cl)C(=O)C(Cl)(c2ccccc2)C(=O)N1c1ccccc1 (centres undefined),4.2
CCN(CC)c1ccc(/C=C2\C(=O)NC(=O)N(c3ccc(Br)c(C)c3)C2=O)cc1,-39.8
CC(C)c1ccc2c(c1)[C@@H]1C=CC[C@@H]1[C@H](c1ccc(S(=O)(=O)N3CCOCC3)cc1)N2,31.2*
CN=C1CC=C(Br)C=C(C(=O)/C=C/c2ccc(Br)cc2)C1=O,35.6*
CC(C)=NNc1nc(-c2ccccc2)nc(Cl)c1-c1ccccc1,5.2
CCCN1C(=O)/C(=C/c2ccc(N(C)C)cc2)SC1=S,-5.3
CC(C)NC(=O)C1CCCN(C2CCN(C)CC2)C1 (centres undefined),-6.9
C(/C=C/c1cccc2ccccc12)=C\c1ccccc1,-5.3
CCOC(=O)c1ccc(N=C2S/C(=N\N=C\c3ccccc3O)N(c3ccccc3)C2=Nc2ccc(C(=O)OCC)cc2)cc1,-14.2
Cn1c(=Nc2ccccc2)ssc1=Nc1ccccc1,9.8
CCOC(=O)C1=C(C)N=c2s/c(=C\c3cc(OC)ccc3OC)c(=O)n2C1c1ccc(OC)cc1 (centres undefined),3.5
O=C(CCCSc1nnc(-c2ccc(Cl)cc2)o1)c1ccc(F)cc1,4.0
Cc1nc2c(nc1Cl)c(=O)n(C)c(=O)n2C,-5.2
COC(=O)C1C2(C)N=c3s/c(=C\c4cc(Cl)cc(Cl)c4O)c(=O)n3C3c4ccccc4OC312 (centres undefined),41.3*
Cc1ccc(C(=O)O)cc1-n1c(C)ccc1-c1ccccc1,6.6
O=C1C=C(N2CCOCC2)c2ccccc2C1=O,76.3*
CC1=NN(c2ccccc2)C(=O)/C1=C\C1=Nc2ccccc2C1,11.1
O=C1Nc2ccc(Br)cc2/C1=C\c1nc2ccccc2c(=O)n1-c1cccc(C(=O)O)c1,31.7*
CN=C1CC=C(Br)C=C(C(=O)/C=C/c2ccc(Cl)cc2Cl)C1=O,4.1
COc1ccc(C(=O)NC2CC(C)(C)Cc3nc(N4CCOCC4)ncc32)o1 (centres undefined),0.7
O=C(c1coc(COc2cccc3cnccc23)n1)N1CCCC1,0.7
N#Cc1ccc(-c2ccncc2)nc1SCC(=O)Nc1cccc(C(F)(F)F)c1,9.1
Cc1ccsc1C=Nc1cccc([N+](=O)[O-])c1,-3.2
Cn1nnnc1SCC(=O)c1ccc(Cl)cc1Cl,-0.3
SMILES,RBX1-CUL1 inh
O=C(O)CCNc1nc(-c2ccccc2)nc2ccccc12,3.0
CC(C)=CC(=O)/C=C(/C)c1cccs1,-5.4
O=C(Nc1ccc(Br)cc1)C12CC3CC(C1)CC(n1cncn1)(C3)C2,-3.9
C=CCCC(=O)N(C)CC1CCCN(CCc2ccccc2F)C1 (centres undefined),0.3
Cc1nnc(Cl)c2ccccc12,-2.8
CCOc1ccc(/C=C2/C(=O)NN(c3ccc(Cl)cc3)C2=O)cc1OC,-7.1
COc1cnc2c(=O)n(C)c(=O)n(C)c2n1,2.0
O=C1NC(=Nc2ccccc2Cl)S/C1=C\c1ccc(-c2ccc(Cl)cc2)o1,-8.4
COc1ccc(CNC(=O)N=C2CN(CC(C)C)C(=O)c3ccccc32)c(OC)c1,28.1*
CCOc1cc(/C=C2\C(=O)NN(c3ccccc3)C2=O)cc(Br)c1OCc1ccccc1C,29.6*
CN(C)CCn1c2ccccc2c2ccc3nc(Cl)ccc3c21,3.6
COc1cc(/C=C2\C(=O)NN(c3ccccc3)C2=O)cc(Cl)c1OCc1ccc(C)cc1,39.4*
CC(C)C(C(=O)Nc1ccc(C(N)=O)cc1)N1C(=O)c2ccccc2C1=O (centres undefined),8.3
O=c1cc(C2CCNCC2)nc(C2(c3ccccc3)CCOCC2)[nH]1,5.5
Cc1[nH][nH]c(=O)c1C(c1cccc(OCc2ccccc2Cl)c1)c1c(C)[nH][nH]c1=O,-8.7
CNC(=O)c1ccc(OC)c(OC)c1,-0.7
Cc1cc(C)n(CCN(C)c2ccc(-c3nc(C4CC4)no3)cn2)n1,-2.3
CN(C)S(=O)(=O)N1CCC(C(=O)Nc2cccc(C(F)(F)F)c2)CC1,14.0
O=C1NC(=S)N(c2cccc(Br)c2)C(=O)/C1=C/c1ccccc1O,-7.8
CC(C)CN1CCC(C2CCN(Cc3ccncc3)C2)CC1 (centres undefined),-4.9
N=C1OCC(=O)C1c1ccc(N)cc1 (centres undefined),-1.5
O=C(O)/C=C/c1cc(Br)ccc1OCc1ccc(F)cc1,6.0
Cc1ccc(C(=O)O)c2c1N[C@@H](c1ccccc1F)[C@H]1CC=C[C@@H]21,33.0*
O=C(O)CSc1nnc2c(n1)OC(c1ccc(Cl)cc1)Nc1ccccc1-2 (centres undefined),-5.8
Brc1ccc(C#Cc2ccccc2)cc1,-2.6
SMILES,RBX1-CUL1 inh
Cc1ncc2c(c1-c1noc(-c3ccc(-c4nnn(C)n4)cc3)n1)CCNC2,-3.7
Cc1cccc(C(=O)NC2(C(F)(F)F)NC(=O)N(c3ccc(OC(F)(F)F)cc3)C2=O)c1 (centres undefined),-7.0
Cc1ccccc1NC(=O)C1C2c3ccccc3OC1(C)N=c1s/c(=C/c3cnn(C)c3C)c(=O)n12 (centres undefined),-4.1
CC(C)CCNC(=O)c1ccc(Br)cc1,-6.2
Cc1noc(C)c1CC(=O)N1CCC(n2nccc2NC(=O)C2CCOC2)CC1 (centres undefined),1.7
CCOc1cc(/C=C2\C(=O)NN(c3ccccc3)C2=O)cc(Br)c1OCCCOc1ccc(C)cc1,16.6
CN1CC=C2C(C#N)C(=N)C(C#N)(C#N)[C@H](c3ccccc3F)[C@H]2C1 (some centres undefined),2.0
COc1cc(/C=C2\C(=O)NN(c3ccccc3)C2=O)cc(OC)c1OC,-2.1
Cc1ccc2nc3c(c(Nc4cccc(C(F)(F)F)c4)c2c1)CCC3,3.5
CC1=NN(c2ccccc2)C(=O)/C1=C/c1ccccc1OCc1ccc(C(=O)O)cc1,51.4*
COc1cccc2c1NC(=O)C(Cl)(Cl)C2=O,-2.5
O=C(N/N=C/c1cn[nH]c1-c1ccccc1)c1ccc(Cl)cc1Cl,11.3
CCOc1ccccc1/C=C1\C(=O)NN(c2ccc(C)c(C)c2)C1=O,46.8*
c1cc2c(s1)COCc1sccc1-2,45.3*
CC1=NN(c2ccccc2)C(=O)/C1=C/c1cccc(OC2CSC2)c1,31.9*
CCOc1ccc(S(=O)(=O)NCCSCc2ccccc2)cc1,-0.3
Cc1c(NC(=O)Cn2cnc3c(=O)n(C)c(=O)n(C)c32)cccc1-c1nc2cc(Cl)ccc2o1,1.5
COc1ccc2c(c1)C1(C)CCCc3c4c(c(=O)n-2c31)C(=O)CC(=O)O4 (centres undefined),0.3
CC(C)(C)c1ccc(S(=O)(=O)Nc2cccc(Cl)c2Cl)cc1,-5.1
COC(=O)c1c(C)sc(-c2c(-c3ccc4c(c3)OCCO4)[nH]c3c2c(=O)[nH]c(=O)n3C)c1O,27.3*
CC(=O)c1c(C)oc2c1cc(NS(=O)(=O)c1ccc(Br)cc1)c1ccccc12,2.7
COC(=O)C1=C(C)N=c2s/c(=C\C=C\c3ccccc3)c(=O)n2C1c1ccccc1 (centres undefined),-0.1
O=C(O)CSc1cc(NS(=O)(=O)c2ccc3ccccc3c2)c2ccccc2c1O,89.4*
